Screens: PubChem, National Center for Advancing Translational Sciences (NCATS)
This is a sample that favours compounds with a hit; in the whole collection about 4.7% have one here.
D1 agonist: activates the human D1 dopamine receptor | HEK293 T-REx D1 cells, calcium flux, agonist mode | activation, % at 2 µM | 1% of 360,000 active | AID 504660; further: 0% is about no effect
Target sequence (P21728 whole entry, looked up): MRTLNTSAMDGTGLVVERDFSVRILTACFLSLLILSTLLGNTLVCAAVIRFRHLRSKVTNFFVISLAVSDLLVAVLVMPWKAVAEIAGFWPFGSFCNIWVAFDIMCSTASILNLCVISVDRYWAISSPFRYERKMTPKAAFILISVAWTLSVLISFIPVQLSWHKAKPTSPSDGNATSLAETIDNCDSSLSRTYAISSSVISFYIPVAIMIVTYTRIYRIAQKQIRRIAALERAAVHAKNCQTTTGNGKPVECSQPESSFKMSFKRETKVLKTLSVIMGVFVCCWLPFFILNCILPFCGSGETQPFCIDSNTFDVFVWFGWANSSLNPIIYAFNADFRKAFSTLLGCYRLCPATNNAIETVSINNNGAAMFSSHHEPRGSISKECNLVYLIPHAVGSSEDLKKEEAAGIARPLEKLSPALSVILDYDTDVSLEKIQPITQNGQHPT
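Tetracycline-induced HEK293 TREx D1 cells, force-coupled to calcium signalling, were dye-loaded with a no-wash calcium kit. Compound was pin-added after a 10 s baseline. Fluorescence was read kinetically at 1 cycle/s for 180 s, with calcium rises flagged as agonism.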
D1 PAM: enhances dopamine response at the human D1 receptor; HEK293 TREx D1 cells, calcium flux, dopamine EC20 potentiation; potentiation, % at 10 µM; 0.036% of 360,000 active; in the data active means potentiation above about 30%; further: 0% is about no effect
TRHR PAM: TRH receptor (human) allosteric enhancement; enhancement, % at 2 µM; TRHR cells, fluo-8 calcium fluorescence, EC20 TRH enhancement; 0.66% of 360,000 active; P34981; in the data active means enhancement above about 30%; further: 0% is about no effect
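Enhancer read-out: after compound pinning and an initial kinetic agonist-mode read, an EC20 of TRH (10 nM final) was injected and fluo-8 calcium signal (Ex 480/Em 530) followed at 1 s/cycle for 100 cycles in TRHR-expressing cells.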
TRHR agonist: activates the human TRH receptor | activation, % at 2 µM | AID 493084 | 0.18% of 360,000 active | P34981 | TRHR cells, calcium flux fluo-8, FDSS agonist mode; further: 0% is about no effect
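Fluo-8-loaded TRHR cells; 10 s baseline, compound added, kinetic Ca2+ fluorescence read 1/s, agonist mode.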
D1 antagonist: human D1 dopamine receptor antagonism; HEK293 TREx D1 cells, calcium flux, dopamine EC80; hits give low values; activity change, negative = inhibition, % at 10 µM; 3.2% of 360,000 active; in the data active means activity change below about -30%; further: on the % scale 0 is the no-effect control and ±100 the full control effect
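Tetracycline-induced HEK293 T-REx cells with force-coupled D1 receptor were loaded with a no-wash calcium dye. Compound was added after a 10 s baseline and read kinetically for 180 s; EC80 dopamine was then added and calcium flux followed another 180 s.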
* hit, by the source's call; . = not tested or not shown. Unless noted, no stated cut-off is given here; in the data, active means activation above about 30%; inactive means the rest.

SMILES	D1 agonist	D1 PAM	TRHR PAM	TRHR agonist	D1 antagonist
CC(=O)c1c(C)[nH]c(C(=O)Nc2ccc(Cl)cc2)c1C	33*	-9	36*	-1	-63*
Nc1ccn(CC(=O)NCc2ccccc2)c(=O)n1	1	2	3	1	4
S=c1[nH]ncn1/N=C/c1ccc(Br)cc1	0	3	-7	-1	12
COc1cccc(NC(=O)Cn2c(=O)n(CC(=O)NCCc3ccccc3)c(=O)c3sccc32)c1	10	1	-5	3	-4
NC(=O)c1nsc(C(=O)N(c2ccc(Cl)cc2)C(C(=O)NCC2CCCO2)c2cccs2)c1N (configuration not stated)	2	-5	-5	1	-33*
COCCCNC(=O)C1CCN(C(=O)c2cc3sccc3n2Cc2ccc(Cl)cc2)CC1	11	-5	15	0	-39*
O=C1NC(=O)/C(=C/c2ccc(-c3cc(C(=O)O)ccc3Cl)o2)S1	0	0	-14	0	-45*
CC(C)(C)OC(=O)Cc1nnc(CNC(=O)c2ccccc2)s1	2	0	-2	-1	-6
Cc1nn(CCC(=O)NCc2cccc(Br)c2)c(=O)c2nn(-c3ccccc3)c(C)c12	6	0	1	-1	10
CCOc1ccccc1NC(=O)c1ccc(S(=O)(=O)N2CCCCC2)cc1	9	-6	32*	-1	-10
CCn1cc(C(=O)NC(C)C2CC3CCC2C3)cn1 (configuration not stated)	3	1	31*	1	-12
CC(C)N1C(=O)CCC1C(=O)N1CCN(c2ccc(F)cc2)CC1 (configuration not stated)	2	2	7	1	-8
CCOC(=O)CSC1=C(C#N)C(c2ccccc2)C(C(C)=O)=C(C)N1 (configuration not stated)	0	1	-4	0	-31*
C=CCSc1nc(N)c(C#N)c(-c2ccc(C)cc2)c1C#N	2	-5	38*	0	-4
COc1cccc(/C=N/NC(=O)CNC(=O)c2cccnc2)c1O	1	-7	2	0	-20
Cc1ccccc1CS(=O)(=O)c1ncc(Cl)c(C(=O)Nc2nnc(C(C)C)s2)n1	-1	3	0	0	8
CC1=CC(C)(C)NC(=S)N1c1ccc(C)c(C)c1	60*	3	-2	-1	-31*
O=C(c1cccs1)N(Cc1cccnc1)c1nc2ccc(F)cc2s1	1	-2	2	0	.
CCCCCC/C(=N\NS(C)(=O)=O)c1ccccc1	-1	29	0	0	-68*
Nc1nccnc1C(=O)OCC(=O)NCCc1ccc(Cl)cc1	0	7	-4	1	-47*
COc1cc2c(cc1OC)-c1nnnn1C(C)(C)C2	3	0	10	0	4
O=C(Nc1ccccc1C(F)(F)F)C1CCN(c2nnc(-n3cccc3)s2)CC1	7	-5	7	-2	-12
CCCS(=O)(=O)NCCc1csc2nc(-c3ccc(OC)cc3)nn12	6	3	-4	0	.
CCCCCOc1ccc(C(=O)OCC(=O)Nc2cc(C)on2)cc1	4	6	31*	2	-3
O=c1c2cc(NC(=S)N3CCC(N4CCCCC4)CC3)ccc2nc2n1CCCCC2	3	-5	-8	1	-38*
SMILES	D1 agonist	D1 PAM	TRHR PAM	TRHR agonist	D1 antagonist
CCOC(=O)c1ccc(NC(=O)Nc2ccc(F)cc2)cc1	21	-6	2	2	-29
COc1ccc(C(=O)CN2C3=NCCCN3c3ccccc32)cc1OC	0	-2	-7	0	-44*
COCCn1c(SCC(=O)c2c(C)[nH]c3ccccc23)nc2cc(C(=O)NC(C)C)ccc2c1=O	1	-4	4	0	11
O=C(O)C1CC(=O)N(Cc2ccccc2)C1 (configuration not stated)	1	-12	5	2	-22
Cc1ccc2nc(C3CCCN(C(=S)Nc4cccc(C)c4C)C3)[nH]c2c1 (configuration not stated)	1	0	-2	1	11
CC(C)Nc1nc2c(-c3cccc(Br)c3)nnn2c2ccccc12	2	1	-16	0	10
CC1CCCCN1C(=S)Nc1ccc2nc3n(c(=O)c2c1)CCCCC3 (configuration not stated)	1	-3	-4	-1	2
CCCc1nc2cc3c(cc2[nH]1)n(C)c(=O)n3C	3	-1	9	1	2
CC(OC(=O)CCCN=C1NS(=O)(=O)c2ccccc21)C(=O)c1ccccc1 (configuration not stated)	45*	0	5	8	-1
Cc1cc(C)nc(NC2=NCC(=O)N2c2ccc3c(c2)OCCO3)n1	-1	-2	4	0	-84*
COc1ccc(SCC(=O)c2cc(C)c(OC(=S)N(C)C)c(C)c2)cc1	4	-3	-4	0	-35*
COc1ccccc1CNS(=O)(=O)c1ccc2c(c1)N(C(C)=O)CCO2	-1	2	8	0	-5
O=C(O)c1ccc(-c2ccc(/C=c3/sc4nc5ccccc5n4c3=O)o2)cc1Cl	48*	-5	5	55*	-20
O=C(NCCc1ccc(Cl)cc1)C1CCN(C(=O)c2ccc(F)cc2)CC1	0	2	-1	0	17
O=C(CSc1nnnn1-c1cccc2ccccc12)Nc1ccc(C(=O)O)cc1	9	-2	3	0	21
CC1CCCCN1C(=O)C1CCN(c2nc(-c3ccccc3)nc3c2CCC3)CC1 (configuration not stated)	4	-2	39*	-1	1
CCOc1ccc(C(=O)c2cn(Cc3ccc(OC)cc3)c3cc(OC)c(OC)cc3c2=O)cc1	9	-4	2	-1	-7
Cc1cc(C)nc(/N=C(\N)Nc2ccc([N+](=O)[O-])cc2)n1	21	-5	4	6	4
Cc1cc2c(s1)c1cnn(Cc3ccc(C(C)(C)C)cc3)c(=O)c1n2C	4	-1	2	0	7
Cc1ccc(-n2c(=O)c3c4c(sc3n(Cc3ccccc3C)c2=O)CCC4)cc1C	1	1	3	0	-72*
O=C(Nc1ccc(F)c(Cl)c1)c1ccccc1	21	-8	0	-1	-46*
COc1ccc(-c2c3c(cc(C)[n+]2[O-])oc2ccc(OC)cc23)cc1	2	2	5	0	-30*
